Rows were chosen to be rich in hits. Some 0.52% of all compounds tested hit in one or more screens of this group.
Sa growth 42C: blocks Staphylococcus aureus growth. S. aureus RN4220 growth, OD600, 20 h, 42 °C; active compounds read low. relative growth, % (no concentration beside the values). actives 0.53% (n = 170,000). AID 720641;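 active means relative growth at most 50% at the other temperature and 20+ points below 30 °C, or under 10% at both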
S aureus helic: blocks Staphylococcus aureus DNA helicase; inhibition, % (concentration not given with the values); actives 0.05% (n = 120,000); purified S. aureus helicase, fluorescence unwinding assay; in the data active means inhibition above about 25%, passing the limit was not always enough;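 further: 0% = mean of negative control wells and 100% = mean of positive control wells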
The depositor's hits bear a star; · = no result shown; ! = a repeat was not active.

SMILES	Sa growth 42C	S aureus helic
CC(Sc1nnnn1-c1ccccc1)C(=O)NCCC1=CCCCC1 (centres undefined)	101.7	15.0
O=c1cc(-c2ccccc2)[nH]n1-c1nc2ccccc2[nH]1	7.5*	17.0
CC1(C)S[C@@H]2[C@H](NC(=O)COc3ccccc3)C(=O)N2[C@H]1C(=O)O	-0.9*	·
Oc1c(I)cc(Cl)c2cccnc12	1.3*!	10.0
Cc1[nH]c2ccc(C(=O)NC3CC3)cc2c1C	114.9	2.0
Nc1ncc(C(=O)OCC2CC2)c(C(F)(F)F)n1	101.2	·
CCOc1ccc(C(=O)OCC(=O)Nc2cccc(Cl)c2)cc1	83.2	-6.0
CCOC(=O)c1cc(-c2ccccc2)n(CC(=O)N(C)c2ccc(C)cc2)c1C	77.3	4.0
FC(F)(F)c1cc(-c2ccccc2)nc(N2CCCC2)n1	102.4	3.0
COC(=O)c1cnn2c(C)c(Cc3ccc(C)cc3)c(C)nc12	108.5	7.0
O=C(CSc1nnc2n1CCCCC2)NC(=O)c1cccs1	90.4	-4.0
CCN1/C(=C/C=C2\SC(=S)N(C)C2=O)Oc2ccccc21	88.1	-14.0
Cc1cccc(CN2CCC(CNC(=O)NCc3noc4ccccc34)CC2)c1	102.3	-1.0
COc1ccc(Cn2nnnc2CN2CCN(C)CC2)cc1	111.8	7.0
CC1SC(=N)N(c2ncc(Cc3ccccc3Cl)s2)C1=O (centres undefined)	-1.0*	1.0
O=C(O)Cn1ccccc1=O	44.4*	7.0
CCN1CCN(C(=O)NC(C(=O)NC2C(=O)N3C(C(=O)O)=C(CSc4nnnn4C)CSC23)c2ccc(O)cc2)C(=O)C1=O (centres undefined)	-1.3*	·
CCN(CC)S(=O)(=O)c1cccc(-c2nnc(SCC(=O)Nc3cc(C)on3)o2)c1	95.8	6.0
Cc1onc(-c2ccccc2)c1C(=O)NC1CCCCC1NC(=O)c1c(-c2ccccc2)noc1C (centres undefined)	99.8	-18.0
CN(C)C(=O)/C=C/c1ccc2c(c1)OCO2	92.6	-1.0
Cc1sc2nc[nH]c(=S)c2c1-c1ccccc1	-0.5*	11.0
COC(=O)C1C(=O)NC(SCC(=O)Nc2cccc(OC)c2)=C(C#N)C1c1ccc(OC)cc1 (centres undefined)	97.6	21.0
Cc1nn(Cc2ccccc2Cl)c2sc(C(=O)N3CCc4ccccc43)cc12	108.1	-6.0
CCCCCc1ccc(C(=O)CCN(C)C)cc1	-0.1*	0.0
CCCCNC(=O)C1(O)c2ccccc2NC(=O)N1c1ccccc1 (centres undefined)	71.9	32.0
SMILES	Sa growth 42C	S aureus helic
CN(C)CCC(=O)c1ccc2c(c1)OCO2	86.8	3.0
CCOC(=O)c1nn(-c2ccccc2)c(C(=O)OCC)c1NC(=O)c1nn(CC)cc1Br	83.9	-1.0
COc1ccc(C)cc1NC(=O)CN(C)Cc1nc2ccccc2c(=O)[nH]1	86.7	-9.0
CCC(C)(C)NC(=O)C(NS(=O)(=O)c1cccs1)c1ccccc1 (centres undefined)	102.3	·
C=CCN1C(=O)/C(=C2\SC(N3CCCCC3)=NC2=O)c2ccccc21	95.9	18.0
Cc1cccc2nc(-c3ccccn3)c(Nc3ccc(F)cc3)n12	1.2*	·
O=c1cc(C(F)(F)F)[nH]c2ccc(Br)cc12	25.5	·
CCc1nnc(NS(=O)(=O)c2ccc(N)cc2)s1	9.7*	3.0
O=S(=O)(c1cccc2ccccc12)N1CCCCC1	107.0	9.0
COc1cccc(NC(=O)Cn2ccc3c(OC)cccc3c2=O)c1	98.1	-2.0
CC(C)(C)c1ccc(Cn2c(=N)n(CC(O)c3ccco3)c3ccccc32)cc1 (centres undefined)	30.8	-4.0
CC(C)N(Cc1nnc(-c2ccccc2)o1)C(=O)CN1C(=O)COc2ccccc21	101.0	1.0
Cc1ccc(-c2c(C#N)c(SCC(=O)c3ccc(F)cc3)nc3c2CCCC3)o1	67.1	-10.0
CC1CCCCN1S(=O)(=O)c1ccc2c(c1)oc(=O)n2CC(=O)NC1CCCCCCC1 (centres undefined)	111.7	·
CO[C@@]12[C@H](COC(N)=O)C3=C(C(=O)C(C)=C(N)C3=O)N1C[C@@H]1N[C@@H]12	0.0*	·
Cc1ccc(S(=O)(=O)Nc2ccccc2-c2nnc(-c3ccc(Cl)cc3)o2)cc1	87.8	11.0
O=C1c2ccccc2-c2nc3nonc3nc21	53.1	-32.0
CS(=O)(=O)C1=NN2C(=N)/C(=C\c3ccc(-c4ccc(Cl)cc4)o3)C(=O)N=C2S1	41.5	-15.0
CO/N=C(\C(=O)NC1C(=O)N2C(C(=O)OCOC(=O)C(C)(C)C)=C(/C=C\c3scnc3C)CSC12)c1csc(N)n1 (centres undefined)	5.1*	·
Cc1ccccc1Nc1nc(N)nc(COC(=O)CCc2nc3ccccc3c(=O)[nH]2)n1	91.3	8.0
Cc1ccc(C(=O)OC2=C(c3ccccc3)C(=O)c3ccccc3C2=O)cc1	77.7	9.0
CN1/C(=C\C(=O)CN2C(=O)NC3(CCc4ccccc43)C2=O)C(C)(C)c2ccccc21 (centres undefined)	-0.9*	-19.0
CO/N=C(/C(=O)NC1C(=O)N2C(C(=O)OC(C)OC(C)=O)=C(COC(N)=O)CSC12)c1ccco1 (centres undefined)	26.4	·
CCN(CC)Cc1nc2sc(C)c(C)c2c(=S)[nH]1	-0.7*	-13.0
CS(=O)c1nc(-c2ccccc2)cc(C(F)(F)F)n1 (centres undefined)	-0.2*	7.0
SMILES	Sa growth 42C	S aureus helic
N#CSc1cnc(NC2CCCCC2)s1	5.0*	-2.0
CC12C(=O)N(c3ccc(I)cc3)C(=O)C1C1C=CC2C1 (centres undefined)	102.2	15.0
COc1cc(/C=C2\SC(=Nc3ccccc3)N(c3ccccc3)C2=O)cc(OC)c1O	88.4	-53.0
CCN1CCN(C(=O)N[C@@H](C(=O)N[C@@H]2C(=O)N3[C@@H]2SC(C)(C)[C@@H]3C(=O)O)c2ccccc2)C(=O)C1=O	-0.5*	·
C=CCSc1nnc(-c2ccc(C(C)(C)C)cc2)n1Cc1ccco1	8.7*	7.0
CC(C)NC(=O)CCCc1nc(-c2ccc(Cl)cc2)no1	97.0	-37.0
Nc1nc(-c2ccc3c(c2)CCCC3)cs1	108.1	-14.0
CN(C)c1ccc(Nc2nc(-c3cccnc3)nc3ccccc23)cc1	0.2*	12.0
O=C(Nc1ncnc2sccc12)c1cccs1	59.5	4.0
CC1(C)S[C@@H]2[C@H](NC(=O)Cc3ccccc3)C(=O)N2[C@H]1C(=O)O	-0.9*	·
O=c1[nH]nnn1-c1ccccc1	92.7	0.0
CC(C)Cn1cnc2c(c(-c3ccccc3)c(-c3ccccc3)n2Cc2ccco2)c1=N	48.0*	0.0
COc1cccc2c(=O)cc(C)[nH]c12	91.2	5.0
COc1ccc(N(Cc2ccccc2)C(=O)c2nc(SC)ncc2Cl)cc1	103.0	·
CC(C)(C)OC(=O)N1CCC(c2nc3c(nnn3Cc3ccccc3Cl)c(=O)[nH]2)CC1	0.3*	0.0
CC(=O)Nc1ccc(C(=O)OCC(=O)c2ccc3c(c2)OCCO3)cc1	81.1	7.0
COc1ccc(N2C(=O)C3SC(N)=C(C#N)C(c4ccco4)C3C2=O)cc1 (centres undefined)	99.1	21.0
COC(=O)c1c2c(n3ccc(C)cc13)C(=O)c1ccccc1C2=O	7.5*	21.0
Cc1ccc2oc(=O)c3cc(C(=O)NCCc4ccsc4)sc3c2c1	94.6	9.0
C[C@H]1O[C@@H](n2cc(F)c(=O)[nH]c2=O)[C@H](O)[C@@H]1O	1.1*	·
O=c1[nH]c(-c2ccccc2)cs1	90.3	-15.0
COc1ccc(CCN(C)c2nc(N)c3c(N)nc(SCC(=O)O)cc3c2C#N)cc1OC	0.7*	-18.0
CCCS(=O)(=O)c1ncc(Cl)c(C(=O)N(Cc2ccccc2)Cc2ccco2)n1	1.2*	·
O=C(NCSCc1cccc(C(F)(F)F)c1)Nc1ccc(F)c(Cl)c1	9.0*	·
CCN(c1ccccc1)S(=O)(=O)c1ccc(Cl)cc1	88.3	0.0
CN(C)c1ccc(O)c2c1C[C@H]1C[C@H]3[C@H](N(C)C)C(=O)C(C(N)=O)=C(O)[C@@]3(O)C(=O)C1=C2O	-0.4*	·

Screens from PubChem.
